# Measurements: paper PMC11208138
# What was measured:
# Assay in all cases: cross-link between two proteins; cross-linking mass spectrometry
# [1] = biological target: PHD finger-like domain-containing protein 5A (UniProt Q7RTV0)
# [2] = biological target: Small nuclear ribonucleoprotein Sm D2 (UniProt P62316)
# [3] = biological target: Splicing factor 3B subunit 5 (UniProt Q9BWJ5)
# [4] = biological target: THO complex subunit 4 (UniProt Q86V81)
# Chain of Small nuclear ribonucleoprotein F, P62306 (P62306 whole entry): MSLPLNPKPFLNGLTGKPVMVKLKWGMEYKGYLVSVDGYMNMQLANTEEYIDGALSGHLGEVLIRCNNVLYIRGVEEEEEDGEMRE
# Chain of Small nuclear ribonucleoprotein Sm D2 (P62316 whole entry): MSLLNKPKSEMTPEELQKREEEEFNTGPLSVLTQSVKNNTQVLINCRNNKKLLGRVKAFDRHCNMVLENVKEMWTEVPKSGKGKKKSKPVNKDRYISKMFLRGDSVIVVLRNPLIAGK
# Chain of Splicing factor 3B subunit 5 (Q9BWJ5 whole entry): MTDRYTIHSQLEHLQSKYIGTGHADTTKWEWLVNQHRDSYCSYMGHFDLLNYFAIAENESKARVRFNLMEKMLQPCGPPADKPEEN
# Chain of PHD finger-like domain-containing protein 5A (Q7RTV0 whole entry, the tested form may be a part): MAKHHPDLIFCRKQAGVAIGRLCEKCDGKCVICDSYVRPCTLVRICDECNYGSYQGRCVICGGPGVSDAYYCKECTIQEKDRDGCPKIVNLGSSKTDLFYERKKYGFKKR
# Chain of PHD finger-like domain-containing protein 5A, Q7RTV0 (Q7RTV0 whole entry, the tested form may be a part): as above
# Chain of Splicing factor 3B subunit 1, O75533 (O75533 whole entry): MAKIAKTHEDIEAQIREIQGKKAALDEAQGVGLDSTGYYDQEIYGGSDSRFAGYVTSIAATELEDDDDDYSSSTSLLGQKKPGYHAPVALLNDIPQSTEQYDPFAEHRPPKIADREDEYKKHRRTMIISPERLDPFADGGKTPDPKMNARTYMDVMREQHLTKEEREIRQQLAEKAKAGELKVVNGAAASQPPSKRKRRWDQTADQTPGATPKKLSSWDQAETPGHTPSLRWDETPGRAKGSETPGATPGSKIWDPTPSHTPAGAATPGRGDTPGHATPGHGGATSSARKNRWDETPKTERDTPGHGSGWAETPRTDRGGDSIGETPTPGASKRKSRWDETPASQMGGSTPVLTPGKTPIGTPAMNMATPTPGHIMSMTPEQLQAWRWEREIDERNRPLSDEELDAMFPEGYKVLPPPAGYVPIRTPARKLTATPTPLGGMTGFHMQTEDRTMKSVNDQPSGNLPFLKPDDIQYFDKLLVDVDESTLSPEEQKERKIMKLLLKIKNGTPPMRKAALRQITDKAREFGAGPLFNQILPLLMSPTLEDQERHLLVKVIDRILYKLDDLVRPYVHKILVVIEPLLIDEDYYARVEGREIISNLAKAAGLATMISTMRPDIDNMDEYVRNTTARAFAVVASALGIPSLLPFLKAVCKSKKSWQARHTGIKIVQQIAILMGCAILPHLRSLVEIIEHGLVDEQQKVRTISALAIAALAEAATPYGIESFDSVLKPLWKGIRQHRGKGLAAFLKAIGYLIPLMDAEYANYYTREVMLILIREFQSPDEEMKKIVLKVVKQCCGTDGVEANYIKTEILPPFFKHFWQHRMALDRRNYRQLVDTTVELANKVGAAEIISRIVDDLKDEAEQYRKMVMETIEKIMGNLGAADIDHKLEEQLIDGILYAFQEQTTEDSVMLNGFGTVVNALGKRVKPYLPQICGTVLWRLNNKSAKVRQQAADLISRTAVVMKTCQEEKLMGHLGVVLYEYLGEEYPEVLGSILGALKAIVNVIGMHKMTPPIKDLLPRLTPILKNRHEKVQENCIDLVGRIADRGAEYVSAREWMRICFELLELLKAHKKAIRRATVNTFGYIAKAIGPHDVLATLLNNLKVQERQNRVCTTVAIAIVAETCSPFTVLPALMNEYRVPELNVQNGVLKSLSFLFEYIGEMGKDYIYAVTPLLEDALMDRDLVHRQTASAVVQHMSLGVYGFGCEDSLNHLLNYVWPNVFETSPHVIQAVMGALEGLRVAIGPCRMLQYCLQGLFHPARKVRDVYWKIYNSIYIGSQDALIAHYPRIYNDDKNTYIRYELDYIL
substance,measurement,setting,value
"Splicing factor 3B subunit 1, O75533",listed as a hit,[1],yes
"Small nuclear ribonucleoprotein F, P62306",listed as a hit,[2],yes
"PHD finger-like domain-containing protein 5A, Q7RTV0",listed as a hit,[3],yes
"Enhancer of rudimentary homolog, P84090",listed as a hit,[4],yes
